Data: PubChem BioAssay (NCI)
This is part of a sample that, as a whole, favours compounds with a hit. Of some 79,000 tested, about 15% had one in any assay. The source made the active and inactive calls. No stated cut-off is given here; in the data, active means growth inhibition above about 70%; inactive means the rest.

Assays:
[1] = NCI Yeast Anticancer Drug Screen. Data for the rad52 strain (AID 147);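 further: 0% = growth of vehicle-treated control cultures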; conditions: S. cerevisiae rad52 mutant growth inhibition, hits give high values
In short: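 Growth of repair-deficient yeast cells was compared between compound-treated and vehicle-treated cultures to give percent inhibition.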

[2] = NCI Yeast Anticancer Drug Screen. Data for the wt1 strain (AID 149);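 further: 0% = growth of vehicle-treated wt1 cultures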; conditions: S. cerevisiae wt1 strain (SPY 50644) growth inhibition, hits give high values
In short: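 Yeast wt1 strain exposed to compounds; growth inhibition measured relative to vehicle-treated controls.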

[3] = NCI Yeast Anticancer Drug Screen. Data for the rad50EPP+ strain (AID 151);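 further: 0% = growth of vehicle-treated control cultures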; conditions: S. cerevisiae rad50 mutant strain, hits give high values
In short: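 Measured: growth inhibition of rad50EPP+ yeast. Reference: vehicle-treated controls. Screen uses strains with defined genetic alterations in DNA damage repair or cell cycle control.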

[4] = NCI Yeast Anticancer Drug Screen. Data for the mgt1 strain (AID 153); conditions: S. cerevisiae mgt1 mutant growth inhibition, hits give high values
In short: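 Compounds were applied to mgt1 mutant yeast, and growth was then compared against vehicle-treated control cultures to give percent inhibition.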

[5] = NCI Yeast Anticancer Drug Screen. Data for the rad50 strain (AID 155);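 further: 0% = growth of vehicle-only cultures of the same strain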; conditions: S. cerevisiae rad50 strain growth inhibition, hits give high values
In short: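 Yeast carrying a defined DNA repair defect were exposed to test compounds, and growth was compared with vehicle-treated controls to give percent inhibition.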

[6] = NCI Yeast Anticancer Drug Screen. Data for the mec2-1 strain (AID 157); conditions: S. cerevisiae mec2-1 strain, hits give high values
In short: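 Compounds were applied to mec2-1 yeast cells. Their growth was then compared with that of vehicle-treated cultures to give growth inhibition.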

[7] = NCI Yeast Anticancer Drug Screen. Data for the sgs1 mgt1 strain (AID 161);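 further: 0% = growth of cultures given vehicle only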; conditions: S. cerevisiae sgs1 mgt1 strain, hits give high values
In short: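 Percent growth inhibition was derived by comparing compound-exposed mutant yeast with vehicle-exposed cultures. The strain carries alterations in DNA damage repair.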

[8] = NCI Yeast Anticancer Drug Screen. Data for the CLN2oe strain (AID 163);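 further: 0% = growth of vehicle-only control cultures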; conditions: S. cerevisiae CLN2oe strain, hits give high values
In short: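 Cells of an engineered yeast line with disturbed cell-cycle regulation are treated with compound. Inhibition of growth is then calculated relative to the vehicle-treated reference.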

[9] = NCI Yeast Anticancer Drug Screen. Data for the cln2 rad14 strain (AID 165);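 further: 0% = growth equal to vehicle treated cultures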; conditions: S. cerevisiae cln2 rad14 strain, hits give high values
In short: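 Strain: cln2 rad14 yeast, altered in cell cycle control and DNA damage repair. Read-out: growth inhibition vs vehicle.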

[10] = NCI Yeast Anticancer Drug Screen. Data for the bub3 strain (AID 167); conditions: S. cerevisiae bub3 mutant strain, hits give high values
In short: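 Compounds were applied to a genetically altered yeast strain carrying a cell-cycle control defect. Growth inhibition was scored against vehicle-treated controls.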

[11] = NCI Yeast Anticancer Drug Screen. Data for the wt2 strain (AID 169);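 further: 0% = growth of vehicle-treated yeast cultures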; conditions: S. cerevisiae wt2 strain growth inhibition, hits give high values
In short: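 Growth of compound-treated yeast is measured and expressed as inhibition relative to vehicle-only controls.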

[12] = NCI Yeast Anticancer Drug Screen. Data for the mlh1 strain (AID 171);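 further: 0% = growth of vehicle-treated control cultures of the same strain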; conditions: S. cerevisiae mlh1 strain growth inhibition, hits give high values
In short: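 Test agents were incubated with yeast bearing a defined DNA damage repair or cell cycle control alteration; values are growth inhibition normalised to vehicle-treated cultures.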

[13] = NCI Yeast Anticancer Drug Screen. Data for the sgs1 strain (AID 173);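 further: 0% = growth of vehicle-only control cultures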; conditions: S. cerevisiae sgs1 mutant, hits give high values
In short: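 Strain with an altered DNA repair or cell cycle pathway exposed to compound. Growth then measured. Value = inhibition versus vehicle control.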

[14] = NCI Yeast Anticancer Drug Screen. Data for the mlh1 rad18 strain (AID 175); conditions: S. cerevisiae mlh1 rad18 strain growth inhibition, hits give high values
In short: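 A repair-deficient yeast strain is exposed to test compound, and growth is scored relative to vehicle-treated controls.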

[15] = NCI Yeast Anticancer Drug Screen. Data for the rad18 strain (AID 177); conditions: S. cerevisiae rad18 mutant growth inhibition, hits give high values
In short: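 DNA-repair-defective yeast; compound treatment; growth inhibition scored against vehicle.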

[16] = at 5.0 µM (retest, dose inferred, filed as 0.5)
[17] = at 50.0 µM (retest, dose inferred, filed as 5.0)

Measured: growth inhibition

COC(=O)c1c(C)ccc2c(O)c3c(cc12)C(=O)c1c2c(cc(O)c1C3=O)C1(C)OC(C)(O2)C(O)C(N(C)C)C1O (stereo not drawn)
inactive: [1]; at 1.2 µM 2% | [1]; at 3.7 µM 17% | [1]; at 11.0 µM 68% | [2]; at 1.2 µM 5% | [2]; at 3.7 µM 1% | [2]; at 11.0 µM 22% | [3]; at 1.2 µM -2% | [3]; at 3.7 µM 17% | [3]; at 11.0 µM 51% | [3]; at 100.0 µM 67% | [4]; at 1.2 µM 0% | [4]; at 3.7 µM 10% | [4]; at 11.0 µM 23% | [5]; at 1.2 µM 4% | [5]; at 3.7 µM 35% | [5]; [16] 10% | [6]; at 1.2 µM -3% | [6]; at 3.7 µM 3% | [6]; [16] 6% | [7]; [16] -11% | [8]; at 1.2 µM -7% | [8]; at 3.7 µM 0% | [8]; at 11.0 µM 39% | [9]; [16] 39% | [10]; at 1.2 µM -4% | [10]; at 3.7 µM -2% | [10]; [16] -19% | [10]; at 11.0 µM 64% | [11]; at 1.2 µM -1% | [11]; at 3.7 µM 4% | [11]; at 11.0 µM 39% | [12]; at 1.2 µM 2% | [12]; at 3.7 µM 19% | [12]; at 11.0 µM 68% | [13]; at 1.2 µM 0% | [13]; at 3.7 µM 7% | [13]; at 11.0 µM 44% | [14]; [16] 1% | [15]; at 1.2 µM 1% | [15]; at 3.7 µM 25%
active: [1]; at 33.0 µM 94% | [1]; at 100.0 µM 91% | [2]; at 33.0 µM 79% | [2]; at 100.0 µM 94% | [3]; at 33.0 µM 74% | [4]; at 33.0 µM 95% | [4]; at 100.0 µM 94% | [5]; at 11.0 µM 90% | [5]; at 33.0 µM 92% | [5]; [17] 98% | [5]; at 50.0 µM 97% | [5]; at 100.0 µM 84% | [6]; at 11.0 µM 70% | [6]; at 33.0 µM 97% | [6]; [17] 98% | [6]; at 50.0 µM 95.5% | [6]; at 100.0 µM 88% | [7]; [17] 95% | [7]; at 50.0 µM 97.8% | [8]; at 33.0 µM 94% | [8]; at 100.0 µM 92% | [9]; [17] 97% | [9]; at 50.0 µM 92.9% | [10]; at 33.0 µM 96% | [10]; [17] 98% | [10]; at 50.0 µM 95.7% | [10]; at 100.0 µM 89% | [11]; at 33.0 µM 97% | [11]; at 100.0 µM 94% | [12]; at 33.0 µM 97% | [12]; at 100.0 µM 95% | [13]; at 33.0 µM 96% | [13]; at 100.0 µM 91% | [14]; [17] 98% | [14]; at 50.0 µM 96.5% | [15]; at 11.0 µM 80% | [15]; at 33.0 µM 95% | [15]; at 100.0 µM 88%
